Results taken from PubChem BioAssay (Tox21).
Unmarked numbers belong to inactive results. Results filed as inconclusive are left out. A call without a number means that no potency is given here. Calls of active or inactive are those of the source. Unless noted, calls come from the whole dose curve; as a rule, active = well fitted curve in the direction sought with a large enough effect in the repeat runs; inconclusive = weak or mixed curves; inactive = no such curve, though single readings can be large; an effect the other way counts as inactive or inconclusive.

How the values were obtained:
[1] = qHTS assay for small molecule agonists of the p53 signaling pathway (AID 651631; calls by dose curve; note: nearly all actives have a fitted effect of over 15% in size)
How it was run: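 Beta-lactamase reporter activity under p53 response elements was quantified in HCT-116 cells by FRET fluorescence, following 16 h incubation with test compounds at 37 °C and 2 h substrate development at room temperature.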

[2] = qHTS assay for small molecules that induce genotoxicity in human embryonic kidney cells expressing luciferase-tagged ATAD5 (AID 651632); note: nearly all actives have a fitted effect of over 15% in size
How it was run: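 Increased luciferase signal from ATAD5-tagged reporter cells indicates DNA-damage-driven ATAD5 induction. HEK293T cells are treated for 16 hr at 37C before detection with Amplite.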

[3] = qHTS assay for small molecule agonists of the p53 signaling pathway - cell viability (AID 651633; calls by dose curve;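 note: p53RE-bla HCT reporter cells with a stable beta-lactamase p53 reporter; series mostly up to about 83 µM; nearly all actives have a fitted effect of over 30% in size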)
How it was run: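 p53RE-bla cells were treated with compound for 16 hours at 37 C. Cytotoxicity was then measured as CellTiter-Glo luminescence after 30 min at room temperature.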

[4] = qHTS assay for small molecules that induce genotoxicity in human embryonic kidney cells expressing luciferase-tagged ATAD5 - cell viability (AID 651634; calls by dose curve; note: nearly all actives have a fitted effect of over 25% in size)
How it was run: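 Cytotoxicity counterscreen in HEK293T cells bearing an ATAD5-luciferase reporter: live-cell protease activity measured by CellTiter-Fluor fluorescence after 15.5 hr compound exposure.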

[5] = qHTS assay for small molecule disruptors of the mitochondrial membrane potential - cell viability (AID 720634; calls by dose curve;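 note: human HepG2 liver cancer cells; series mostly up to about 83 µM; nearly all actives have a fitted effect of over 20% in size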)
How it was run: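 After overnight attachment at 37 C, HepG2 cells received compound or DMSO vehicle for 1 hr. Viability is then taken from ATP-driven luminescence following a 30 min room-temperature CellTiter-Glo step.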

[6] = qHTS assay to test for compound auto fluorescence at 590 nm (red) in HepG2 cells (AID 720674)
How it was run: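 Fluorescence at 590 nm emission following 540 nm excitation was recorded from HepG2 wells one hour after compound transfer, with DMSO-only wells as vehicle and Rose Bengal sodium equivalency as the scale.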

[7] = qHTS assay to test for compound auto fluorescence at 535 nm (green) in HepG2 cells (AID 720675)
[8] = qHTS assay to test for compound auto fluorescence at 460 nm (blue) in HEK293 cells (AID 720678)
How it was run: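 Cells were seeded and left to adhere for 4-5 hr at 37C. Compounds were then pin-transferred. After an overnight incubation at 37C under 5% CO2, intrinsic fluorescence at 405/460 nm was measured and referenced to triamterene.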

[9] = qHTS assay to test for compound auto fluorescence at 590 nm (red) in HEK293 cells (AID 720679)
How it was run: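 Each well held 2,000 HEK293 cells in medium containing 10% dialyzed FBS. Following 4-5 hr attachment at 37C, 23 nL test compound or DMSO was added; plates sat overnight, and red fluorescence (540/590nm) was recorded.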

[10] = qHTS assay to test for compound auto fluorescence at 535 nm (green) in HEK293 cells (AID 720680)
[11] = qHTS assay to test for compound auto fluorescence at 460 nm (blue) in HEK293 cell free culture (AID 720681)
How it was run: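 Compounds were added to cell-free DMEM with 10% FBS and fluorescence read directly. The blue channel used 405 nm excitation and 460 nm emission, with triamterene as the reference fluorophore.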

[12] = qHTS assay to test for compound auto fluorescence at 535 nm (green) in HEK293 cell free culture (AID 720682)
How it was run: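 Each library compound, or DMSO control, is added by pintool to medium alone, comprising DMEM and 10% FBS. Emission at 535 nm following 485 nm excitation is quantified against fluorescein.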

[13] = qHTS assay to test for compound auto fluorescence at 590 nm (red) in HepG2 cell free culture (AID 720684)
How it was run: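 Compounds are added to culture medium (MEM, 10% FBS) lacking cells, then fluorescence is read at excitation 540 nm, emission 590 nm, with Rose Bengal sodium as the equivalency standard.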

[14] = qHTS assay to test for compound auto fluorescence at 460 nm (blue) in HepG2 cell free culture (AID 720685)
How it was run: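 Compound (23 nL) or DMSO pinned into cell-free MEM with 10% FBS; blue fluorescence read at 405/460 nm excitation/emission, expressed as auto-fluorescence equivalency to triamterene.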

[15] = qHTS assay to test for compound auto fluorescence at 535 nm (green) in HepG2 cell free culture (AID 720686)
[16] = qHTS assay to test for compound auto fluorescence at 460 nm (blue) in HepG2 cells (AID 720687)
How it was run: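 HepG2 cells in MEM with 10% FBS, attached overnight at 37 C, were exposed to compound or DMSO for 1 hr at 37 C, 5% CO2. Blue fluorescence was read at 405/460 nm, with triamterene as reference fluorophore.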

[17] = molecular target: Glucocorticoid receptor (Homo sapiens) (UniProt P04150); assay: qHTS assay to identify small molecule agonists of the glucocorticoid receptor (GR) signaling pathway (AID 720691; active = well fitted activation curve with a large enough effect in the signal ratio in the repeat runs, not every such curve was filed as active; the % refers to the signal ratio; note: potency is the fitted concentration of half-maximal effect)
Chain of Glucocorticoid receptor (Homo sapiens) (P04150 whole entry, looked up): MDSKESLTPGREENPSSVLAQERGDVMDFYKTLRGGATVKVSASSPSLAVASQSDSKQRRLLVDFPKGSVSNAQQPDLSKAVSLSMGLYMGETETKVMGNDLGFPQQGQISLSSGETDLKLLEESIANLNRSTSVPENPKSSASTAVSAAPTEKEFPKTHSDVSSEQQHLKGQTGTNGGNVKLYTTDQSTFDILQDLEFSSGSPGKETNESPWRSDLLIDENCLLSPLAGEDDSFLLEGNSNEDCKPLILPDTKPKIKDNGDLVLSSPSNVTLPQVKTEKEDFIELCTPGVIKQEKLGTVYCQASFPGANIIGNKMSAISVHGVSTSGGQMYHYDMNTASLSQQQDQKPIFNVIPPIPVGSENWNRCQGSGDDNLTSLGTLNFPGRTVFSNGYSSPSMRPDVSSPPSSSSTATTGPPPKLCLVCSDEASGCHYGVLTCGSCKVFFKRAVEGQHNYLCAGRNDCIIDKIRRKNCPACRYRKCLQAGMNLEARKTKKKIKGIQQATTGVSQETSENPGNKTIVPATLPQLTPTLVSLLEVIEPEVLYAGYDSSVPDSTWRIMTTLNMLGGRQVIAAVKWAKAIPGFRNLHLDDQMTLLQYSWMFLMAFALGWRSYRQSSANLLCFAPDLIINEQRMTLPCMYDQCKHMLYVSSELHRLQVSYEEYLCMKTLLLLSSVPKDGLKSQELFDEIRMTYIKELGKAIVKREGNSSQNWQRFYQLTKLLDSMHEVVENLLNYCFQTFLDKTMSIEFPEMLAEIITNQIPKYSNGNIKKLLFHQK
How it was run: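 Agonist mode in a HeLa line carrying a GRE-controlled beta-lactamase reporter. Compounds act for 18 h at 37 C before a 2 h room-temperature FRET substrate step and fluorescence reading.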

[18] = molecular target: Glucocorticoid receptor (Homo sapiens) (UniProt P04150); assay: qHTS assay to identify small molecule antagonists of the glucocorticoid receptor (GR) signaling pathway (AID 720692; active = well fitted inhibition curve with a large enough effect in the signal ratio in the repeat runs, not every such curve was filed as active; the % refers to the signal ratio)
How it was run: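 Cells plated, rested 4 h at 37 C/5% CO2; compounds in DMSO pin-transferred; dexamethasone added to 5 nM final; 18 h at 37 C; B/G FRET substrate added, 2 h room temperature; fluorescence measured.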

[19] = qHTS assay to test for compound auto fluorescence at 590 nm (red) in HEK293 cell free culture (AID 720683)
How it was run: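 Cell-free wells of DMEM with 10% FBS received compound, and intrinsic fluorescence was read at excitation/emission 540/590 nm. Values expressed as equivalence to Rose Bengal sodium.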

## CCCC(=O)C(C)=O
[1]
  outcome: inactive
[2]
  Potency: inactive
[3]
  outcome: inactive
[4]
  Potency: inactive
[5]
  outcome: inactive
[6]
  outcome: inactive
[7]
  outcome: inactive
[8]
  outcome: inactive
[9]
  outcome: inactive
[10]
  outcome: inactive
[11]
  outcome: inactive
[12]
  outcome: inactive
[13]
  outcome: inactive
[14]
  outcome: inactive
[15]
  outcome: inactive
[16]
  outcome: inactive
[17]
  Potency: inactive
[18]
  outcome: inactive

## CCCC/C=C/C=C\C=O
[1]
  outcome: inactive
[2]
  Potency: inactive
[3]
  outcome: inactive
[4]
  Potency: inactive
[5]
  outcome: inactive
[6]
  outcome: inactive
[8]
  outcome: inactive
[9]
  outcome: inactive
[10]
  outcome: inactive
[11]
  outcome: inactive
[12]
  outcome: inactive
[19]
  outcome: inactive
[13]
  outcome: inactive
[14]
  outcome: inactive
[16]
  outcome: inactive

## CO[C@@H]1[C@@H](OC(N)=O)[C@@H](O)[C@H](Oc2ccc3c(O)c(NC(=O)c4ccc(O)c(CC=C(C)C)c4)c(=O)oc3c2C)OC1(C)C
[1]
  outcome: inactive
[2]
  Potency: inactive
[3]
  outcome: inactive
[4]
  Potency: inactive
[5]
  outcome: inactive
[6]
  fluorescence, relative to Rose Bengal: -0.195% [at 18.6 µM]
[7]
  fluorescence, % of fluorescein control: -0.0594% [at 18.6 µM]
[8]
  fluorescence, % of triamterene: 0.0216% [at 18.6 µM]
[9]
  fluorescence, % of fluorescent control: 0.173% [at 18.6 µM]
[10]
  fluorescence, % of fluorescein: -0.0123% [at 18.6 µM]
[11]
  fluorescence, % of fluorescent control: 0.0286% [at 18.6 µM]
[12]
  activity change: -0.156% [at 18.6 µM]
[19]
  fluorescence, % of fluorescent control: 0.0652% [at 18.6 µM]
[13]
  fluorescence, % of Rose Bengal: 0.235% [at 18.6 µM]
[14]
  fluorescence, % of fluorescent control: 0.0828% [at 18.6 µM]
[16]
  fluorescence, % of fluorescent control: 0.0292% [at 18.6 µM]
[17]
  Potency: inactive
[18]
  outcome: inactive

## Cc1cc(Cl)c(C)cc1Cl
[1]
  outcome: inactive
[2]
  Potency: inactive
[3]
  outcome: inactive
[4]
  Potency: inactive
[5]
  outcome: inactive
[6]
  outcome: inactive
[7]
  outcome: inactive
[8]
  outcome: inactive
[9]
  outcome: inactive
[10]
  outcome: inactive
[11]
  outcome: inactive
[12]
  outcome: inactive
[13]
  outcome: inactive
[14]
  outcome: inactive
[16]
  outcome: inactive
[17]
  Potency: inactive
[18]
  outcome: inactive

## CNS(=O)(=O)CCc1ccc2[nH]cc(C3CCN(C)CC3)c2c1
[1]
  outcome: inactive
[2]
  Potency: inactive
[3]
  outcome: inactive
[4]
  Potency: inactive
[5]
  outcome: inactive
[6]
  outcome: inactive
[7]
  outcome: inactive
[8]
  outcome: inactive
[9]
  outcome: inactive
[10]
  outcome: inactive
[11]
  outcome: inactive
[12]
  outcome: inactive
[19]
  outcome: inactive
[13]
  outcome: inactive
[14]
  outcome: inactive
[15]
  outcome: inactive
[16]
  outcome: inactive
[17]
  Potency: inactive

## Cc1ccc(S(=O)(=O)O)c(C)c1
[1]
  outcome: inactive
[2]
  Potency: inactive
[3]
  outcome: inactive
[4]
  Potency: inactive
[5]
  outcome: inactive
[6]
  outcome: inactive
[7]
  outcome: inactive
[8]
  outcome: inactive
[9]
  outcome: inactive
[10]
  outcome: inactive
[11]
  outcome: inactive
[12]
  outcome: inactive
[19]
  outcome: inactive
[13]
  outcome: inactive
[14]
  outcome: inactive
[15]
  outcome: inactive
[16]
  outcome: inactive
[17]
  Potency: inactive
[18]
  outcome: inactive

## CCCCNC1CC(C)(C)NC(C)(C)C1
[1]
  outcome: inactive
[2]
  Potency: inactive
[3]
  outcome: inactive
[4]
  Potency: inactive
[5]
  outcome: inactive
[6]
  outcome: inactive
[7]
  outcome: inactive
[8]
  outcome: inactive
[9]
  outcome: inactive
[10]
  outcome: inactive
[11]
  outcome: inactive
[12]
  outcome: inactive
[13]
  outcome: inactive
[14]
  outcome: inactive
[15]
  outcome: inactive
[16]
  outcome: inactive
[17]
  Potency: inactive
[18]
  outcome: inactive

## CCCCCOC(=O)CCC
[1]
  outcome: inactive
[2]
  Potency: inactive
[3]
  outcome: inactive
[4]
  Potency: inactive
[5]
  outcome: inactive
[6]
  outcome: inactive
[7]
  outcome: inactive
[8]
  outcome: inactive
[9]
  outcome: inactive
[10]
  outcome: inactive
[11]
  outcome: inactive
[12]
  outcome: inactive
[13]
  outcome: inactive
[14]
  outcome: inactive
[15]
  outcome: inactive
[16]
  outcome: inactive

## CCCCCCCCCC(C)=O
[1]
  outcome: inactive
[2]
  Potency: inactive
[3]
  outcome: inactive
[4]
  Potency: inactive
[5]
  outcome: inactive
[6]
  outcome: inactive
[8]
  outcome: inactive
[9]
  outcome: inactive
[10]
  outcome: inactive
[11]
  outcome: inactive
[19]
  outcome: inactive
[13]
  outcome: inactive
[14]
  outcome: inactive
[15]
  outcome: inactive
[16]
  outcome: inactive
[17]
  Potency: inactive
[18]
  outcome: inactive

## CCCCN
[1]
  outcome: inactive
[2]
  Potency: inactive
[3]
  outcome: inactive
[4]
  Potency: inactive
[5]
  outcome: inactive
[6]
  outcome: inactive
[7]
  outcome: inactive
[8]
  outcome: inactive
[9]
  outcome: inactive
[10]
  outcome: inactive
[11]
  outcome: inactive
[12]
  outcome: inactive
[19]
  outcome: inactive
[13]
  outcome: inactive
[14]
  outcome: inactive
[15]
  outcome: inactive
[16]
  outcome: inactive
[17]
  Potency: inactive

## Cc1c(I)c(=O)n(-c2ccccc2)n1C
[1]
  outcome: inactive
[2]
  Potency: inactive
[3]
  outcome: inactive
[4]
  Potency: inactive
[5]
  outcome: inactive
[6]
  outcome: inactive
[7]
  outcome: inactive
[8]
  outcome: inactive
[9]
  outcome: inactive
[10]
  outcome: inactive
[11]
  outcome: inactive
[12]
  outcome: inactive
[19]
  outcome: inactive
[13]
  outcome: inactive
[14]
  outcome: inactive
[15]
  outcome: inactive
[16]
  outcome: inactive
[17]
  Potency: inactive

## Cc1cccc2nccnc12
[1]
  outcome: inactive
[2]
  Potency: inactive
[3]
  outcome: inactive
[4]
  Potency: inactive
[5]
  outcome: inactive
[6]
  outcome: inactive
[7]
  outcome: inactive
[8]
  outcome: inactive
[9]
  outcome: inactive
[10]
  outcome: inactive
[11]
  outcome: inactive
[12]
  outcome: inactive
[19]
  outcome: inactive
[13]
  outcome: inactive
[14]
  outcome: inactive
[15]
  outcome: inactive
[16]
  outcome: inactive
[17]
  Potency: inactive

## CCCCCCCCC1CCC(=O)O1 (stereo not drawn)
[1]
  outcome: inactive
[2]
  Potency: inactive
[3]
  outcome: inactive
[4]
  Potency: inactive
[5]
  outcome: inactive
[6]
  outcome: inactive
[7]
  outcome: inactive
[8]
  outcome: inactive
[9]
  outcome: inactive
[10]
  outcome: inactive
[11]
  outcome: inactive
[12]
  outcome: inactive
[19]
  outcome: inactive
[13]
  outcome: inactive
[14]
  outcome: inactive
[15]
  outcome: inactive
[16]
  outcome: inactive
[17]
  Potency: 43.6 µM (active)
